Source: PubChem BioAssay
FBW7 activator = FBW7 E3 ligase activators, primary screen, biochemical, AlphaScreen, human; F-box/WD repeat-containing protein 7 (Homo sapiens), Q969H0; AlphaScreen FBW7–phospho-cyclin E peptide binding, activator screen; normalized activity (activation), % at 26.1 µM; 650,000 compounds, 0.13% hits; AID 1259310, 2017; in the data active = normalized activity above about 1.9%;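 note: purified mutant Fbw7 with reduced substrate affinity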
MITF inh = MITF inhibitors, primary screen, biochemical, AlphaScreen, human; Microphthalmia-associated transcription factor (Homo sapiens), O75030; AlphaScreen MITF homodimerization, bead proximity signal; inhibition, % at 2.6 µM; 650,000 compounds, 0.91% hits; in the data active = inhibition above about 50%
Target sequence (O75030 whole entry, looked up): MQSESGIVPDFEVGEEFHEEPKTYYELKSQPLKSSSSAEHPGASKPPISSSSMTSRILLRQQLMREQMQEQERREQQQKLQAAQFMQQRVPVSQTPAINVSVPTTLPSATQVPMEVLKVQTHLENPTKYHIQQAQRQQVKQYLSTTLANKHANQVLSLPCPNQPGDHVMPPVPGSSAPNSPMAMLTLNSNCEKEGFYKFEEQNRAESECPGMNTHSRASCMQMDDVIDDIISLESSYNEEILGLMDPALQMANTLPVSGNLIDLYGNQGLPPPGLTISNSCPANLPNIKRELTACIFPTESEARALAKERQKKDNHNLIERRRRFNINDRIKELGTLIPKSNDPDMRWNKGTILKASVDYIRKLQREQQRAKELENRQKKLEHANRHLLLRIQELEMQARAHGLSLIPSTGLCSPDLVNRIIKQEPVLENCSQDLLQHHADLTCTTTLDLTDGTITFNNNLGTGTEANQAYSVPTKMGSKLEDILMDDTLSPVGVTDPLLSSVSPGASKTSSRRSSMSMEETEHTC
GPR151 ag = activators of human GPR151, primary screen, cell-based, PathHunter beta-arrestin, luminescence; G-protein coupled receptor 151 (Homo sapiens), Q8TDV0; 650,000 compounds, 1% hits; activation, % at 11.2 µM; PathHunter beta-arrestin GPR151 cells; in the data active = activation above about 4.9%
TEAD-YAP inh = TEAD-YAP interaction inhibition, primary screen, TEAD-YAP interaction inhibitor project, luminescence, HEK-TIYL cells; TEAD-Gal4/YAP UAS-luciferase luminescence; inhibition, % at 9.12 µM; 640,000 compounds, 1.4% hits; AID 1259422, 2018; in the data active = inhibition above about 32%
MITF confirm = MITF inhibitors, retest of hits, confirmation, biochemical, AlphaScreen, triplicate. inhibition, % at 2.6 µM. shares compounds with MITF inh. 4,700 compounds, 16% hits. AlphaScreen MITF homodimerization, biotin/His-MITF beads. AID 1259372, 2018;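 active = inhibition above a cutoff derived from the DMSO control wells, cut at about 28% in these data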;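 note: inhibitors lower the bead chemiluminescence by keeping MITF from dimerizing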
AS interf DR = AlphaScreen optical interference compounds, dose response, counter-screen, biochemical, HTS. shares compounds with MITF inh. AlphaScreen optical interference counterscreen, cell-free. IC50, µM. 480 compounds, 6% hits; call rule not given here
AS interf ctr = AlphaScreen optical interference compounds, counter-screen for MITF inhibitor project, biochemical, triplicate | shares compounds with MITF inh | LysRS AlphaScreen counterscreen, signal interference | inhibition, % at 2.6 µM | 4,700 compounds, 7.6% hits | AID 1259376, 2018;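 active = inhibition above a cutoff derived from the DMSO control wells, cut at about 30% in these data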
Hits are given with their value; i = inactive; nt = no result given; ! = not confirmed by another sample. Shown are actives, neighbours in structure and some others; about 3.4% of the full set was active somewhere.

SMILES | FBW7 activator | MITF inh | GPR151 ag | TEAD-YAP inh | MITF confirm | AS interf ctr | others
COc1ccc(CN2CCN(Cc3cccc(Br)c3)CC2)cc1Br | i | 76 | i | i | i | i
O=C(Cc1ccc(Cl)cc1)N1CCN(Cc2ccccc2)CC1 | i | i | i | i | nt | nt
CCc1ccc(CN2CCN(C(C)C)CC2)cc1 | i | 81.0 | i | i | 29.4 | i | AS interf DR=i
COc1ccc(CN2CCN(c3ccc([N+](=O)[O-])cc3)CC2)cc1 | i | i | i | i | nt | nt
c1ccc(CN2CCN(c3ccccc3)CC2)cc1 | i | i | i | i | nt | nt
CCOc1cc(CN2CCN(CC)CC2)ccc1O | i | 57.1 | i | i | i | i
CN1CCN(Cc2ccc(O)c3ncccc23)CC1 | i | 94 | i | i | 106 | 101
Cc1cccc(OCC(=O)N2CCN(Cc3ccc(Br)cc3)CC2)c1 | i | 70.3 | i | i | i | i
Cc1ccsc1C(=O)C1CCCN(C)C1 (centres undefined) | i | i | i | i | nt | nt
CN1CCN(c2ccc(N)cc2C(N)=O)CC1 | i | i | i | i | nt | nt
COc1cccc(CN2CCN(Cc3ccccc3Br)CC2)c1 | i | 72.8 | i | i | i | i
CCOC(=O)C(=O)C1C(=O)N(C)C2(C)CC1c1ccccc1O2 (centres undefined) | i | i | i | i | nt | nt
CCOc1ccc(CN2CCN(Cc3ccccc3F)CC2)cc1 | i | 74.7 | i | i | i | i
O=C(O)CSc1cc(Cl)c2nonc2c1[N+](=O)[O-] | i | 87.3 | i | i | 84.7 | i | AS interf DR=i
c1ccc2c(N3CCNCC3)cccc2c1 | i | i | i | i | nt | nt
CC(C)N1CCN(Cc2ccc(Br)cc2)CC1 | i | i | i | i | nt | nt
CC(C)Sc1ccc(CC(=O)N2CCN(Cc3nc4ccccc4n3C)CC2)cc1 | i | 54.9 | i | i | i | i
COc1ccc(Br)cc1CN1CC2CC(C1)c1cccc(=O)n1C2 (centres undefined) | i | i | i | i | nt | nt
Cc1cccc(OCC(=O)N2CCN(Cc3ccncc3)CC2)c1 | i | 72.8 | i | i | i | i
C=CCN1C(=O)/C(=C\c2cc(Cl)c(O)c(OC)c2)C(=O)NC1=S | i | i | i | i | nt | nt
CC(=O)c1ccc(N2CCN(Cc3ccccc3F)CC2)cc1 | i | 51.4 | i | i | i | i
CCOc1cc(CN2CCN(c3ccccc3F)CC2)ccc1O | i | i | i | i | nt | nt
O=C(COc1ccccc1)N1CCN(Cc2cccc(Cl)c2)CC1 | i | i | i | i | nt | nt
COc1cccc(C(c2c(O)[nH]c(=S)[nH]c2=O)N2CCOCC2)c1OC (centres undefined) | i | i | i | i | nt | nt
Cc1cccc(OCC(=O)N2CCN(Cc3ccccc3Cl)CC2)c1 | i | 66.4 | i | i | i | i
SMILES | FBW7 activator | MITF inh | GPR151 ag | TEAD-YAP inh | MITF confirm | AS interf ctr | others
COc1cccc(CN2CCN(Cc3cccc(Cl)c3)CC2)c1 | i | 70.4 | i | i | i | i
CC(C)N1CCN(Cc2ccncc2)CC1 | i | 82 | i | i | i | i
C=CCNC(=O)c1c(COc2ccc(C)cc2)n(Cc2ccccn2)c(C)cc1=O | i | i | i | i | nt | nt
COc1ccc2ccccc2c1CN1CCN(C(=O)Cc2ccccc2)CC1 | i | 55 | i | i | i | i
C[N+]1(C)C2CCC1CC(OC(=O)C(CO)c1ccccc1)C2 (centres undefined) | i | 62.9! | i | i | i | i
Cc1[nH]c2ccccc2c1CC1C(=O)N(C)C(=O)N(C)C1=O | i | i | i | i | nt | nt
Cc1ccccc1C1C=C(c2cccnc2)Nc2ncnn21 (centres undefined) | i | i | i | i | nt | nt
COc1ccc(CN2CCN(Cc3ccccc3Cl)CC2)cc1 | i | 80.8 | i | i | i | i
O=C1NC(=O)C(CCc2ccncc2)(CCc2ccncc2)C(=O)N1Cc1ccco1 | i | i | i | i | nt | nt
C=CCN1C(=O)/C(=C\c2ccc(C)o2)C(=O)NC1=S | i | i | i | i | nt | nt
CN1CCN(c2cc3ccccc3c(=O)[nH]2)CC1 | i | i | i | i | nt | nt
CC(C)(C)c1ccc(OP(Oc2ccc(C(C)(C)C)cc2C(C)(C)C)Oc2ccc(C(C)(C)C)cc2C(C)(C)C)c(C(C)(C)C)c1 | i | i | i | i | nt | nt
CCOC(=O)c1c(NC(=O)C23CC4CC(CC(C4)C2)C3)sc2c1CCCC2 | i | i | i | i | nt | nt
CN(C)C1C(=O)C(C(N)=O)=C(O)C2(O)C(=O)C3=C(O)c4c(O)cccc4C(C)(O)C3CC12 (centres undefined) | i | 51.1 | i | i | 43.4 | i | AS interf DR=i
Cc1nc2ccc(P(=O)(O)O)cc2s1 | i | 55.1 | i | i | i | 40.1
C/C(CCc1ccc2c(c1)OCO2)=N\N=C(N)N | i | i | i | i | nt | nt
COc1ccc(Br)cc1CN1CCN(C(=O)COc2cccc(C)c2)CC1 | i | 57.8 | i | i | i | i
COc1cccc(CN2CCN(Cc3ccccc3)CC2)c1O | i | i | i | i | nt | nt
CCC(C)N1CCN(Cc2ccc(F)cc2)CC1 (centres undefined) | i | 59 | i | i | i | i
COc1ccc(CN2CCN(C(=O)COc3ccc(Cl)cc3)CC2)cc1OCc1ccccc1 | i | 59 | i | i | i | i
CCN1CCN(Cc2cc(OC)c(OC)c(OC)c2)CC1 | i | 52.2 | i | i | i | i
OCCN1CCN(Cc2cccc(Cl)c2Cl)CC1 | i | 65 | i | i | i | i
COc1ccc(C(=O)OC2CC3CCC(C2)N3)cc1OC (centres undefined) | i | i | i | i | nt | nt
CCc1ccc(CN2CCN(Cc3ccccc3C)CC2)cc1 | i | 65.0 | i | i | i | i
Fc1ccc(CN2CCN(Cc3cccc(Cl)c3)CC2)cc1 | i | 68.2 | i | i | i | i
SMILES | FBW7 activator | MITF inh | GPR151 ag | TEAD-YAP inh | MITF confirm | AS interf ctr | others
CCC(C)N1CCN(Cc2ccc3c(c2)OCO3)CC1 (centres undefined) | i | 71 | i | i | i | i
O=C(Nc1ncccc1O)c1c(O)c2c(n(Cc3ccco3)c1=O)CCCC2 | i | i | i | i | nt | nt
CC(O)CN1CCN(CC(=O)O)CCN(CC(=O)O)CCN(CC(=O)O)CC1.[Gd+3] (centres undefined) | i | i | i | i | nt | nt
O=[N+]([O-])/C=C/c1ccccc1OCc1ccc(F)cc1 | i | i | i | i | nt | nt
COc1ccccc1CN1CCN(Cc2ccccc2C)CC1 | i | 78.4 | i | i | i | i
CC(C)N1CCN(Cc2ccccc2Cl)CC1 | i | 72.6 | i | i | i | i
CCc1ccc(CN2CCN(Cc3cccc(F)c3)CC2)cc1 | i | 74.7 | i | i | i | i
Cc1nc2nc(N)n(-c3ccccc3)[n+]2c(C)c1C | i | i | i | i | nt | nt
COC(=O)c1ccc(CN2CCN(C)CC2)cc1 | i | i | i | i | nt | nt
